Holding throughout (assay): DAPPL (digital affinity profiling via proximity ligation, sequencing); 10 mM Tris-HCl pH 7.5, 50 mM NaCl, 1 mM DTT, 4% glycerol, room temperature, 30 min; GST-TFs on glutathione beads, 16-mer random dsDNA library, 0.1% formaldehyde crosslink after washing; high values mean tight binding
Conditions in all cases: protein: recombinant; tags: N-terminal GST; dsDNA, one strand shown

Experiment [1] concerns the target T1, FLI1 (Homo sapiens, UniProt Q01543 1-452).
T1 sequence: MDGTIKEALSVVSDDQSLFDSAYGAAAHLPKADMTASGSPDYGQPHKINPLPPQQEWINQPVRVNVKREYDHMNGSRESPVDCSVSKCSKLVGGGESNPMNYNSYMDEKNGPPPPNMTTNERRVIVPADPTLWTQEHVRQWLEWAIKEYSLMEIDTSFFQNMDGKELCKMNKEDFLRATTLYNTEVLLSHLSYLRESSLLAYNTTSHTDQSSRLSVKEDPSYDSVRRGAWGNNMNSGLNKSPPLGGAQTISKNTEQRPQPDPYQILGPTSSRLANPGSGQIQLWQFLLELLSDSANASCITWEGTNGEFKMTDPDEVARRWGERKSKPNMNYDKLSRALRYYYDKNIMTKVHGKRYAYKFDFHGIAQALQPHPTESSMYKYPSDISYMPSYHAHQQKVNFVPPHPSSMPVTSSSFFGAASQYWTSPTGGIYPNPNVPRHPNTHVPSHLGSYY
The gist of the method:
(§1)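 GST fusions of human transcription factors were expressed in yeast and captured with glutathione beads. Once given DNA barcodes and pooled alongside a tag-only sample, they were incubated for 30 min at room temperature with 200 nmole of a random double-stranded 16-mer DNA library in Tris/NaCl/DTT/glycerol buffer, then washed, crosslinked (0.1% formaldehyde), proximity-ligated, PCR-amplified and sequenced on an Illumina NextSeq500. The binding signal of each hexamer is its read frequency for a factor divided by its frequency for the tag-only sample.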

Experiment [2] concerns the target T2, ELK1 (Homo sapiens, UniProt P19419 1-428).
T2 sequence: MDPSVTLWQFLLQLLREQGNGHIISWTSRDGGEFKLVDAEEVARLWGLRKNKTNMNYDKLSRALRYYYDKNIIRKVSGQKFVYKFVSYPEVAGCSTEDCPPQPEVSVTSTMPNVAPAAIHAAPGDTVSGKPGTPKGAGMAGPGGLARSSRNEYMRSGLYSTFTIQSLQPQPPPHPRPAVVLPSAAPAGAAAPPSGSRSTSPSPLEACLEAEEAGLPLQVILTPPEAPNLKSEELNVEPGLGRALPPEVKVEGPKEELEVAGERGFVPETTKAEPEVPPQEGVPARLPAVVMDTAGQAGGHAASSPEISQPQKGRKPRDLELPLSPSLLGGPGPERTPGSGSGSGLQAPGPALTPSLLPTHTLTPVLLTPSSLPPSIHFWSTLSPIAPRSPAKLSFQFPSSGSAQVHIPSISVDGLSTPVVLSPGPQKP
The gist of the method:
as §1

Experiment [3] concerns the target T3, GABPA (Homo sapiens, UniProt Q06546 1-454).
T3 sequence: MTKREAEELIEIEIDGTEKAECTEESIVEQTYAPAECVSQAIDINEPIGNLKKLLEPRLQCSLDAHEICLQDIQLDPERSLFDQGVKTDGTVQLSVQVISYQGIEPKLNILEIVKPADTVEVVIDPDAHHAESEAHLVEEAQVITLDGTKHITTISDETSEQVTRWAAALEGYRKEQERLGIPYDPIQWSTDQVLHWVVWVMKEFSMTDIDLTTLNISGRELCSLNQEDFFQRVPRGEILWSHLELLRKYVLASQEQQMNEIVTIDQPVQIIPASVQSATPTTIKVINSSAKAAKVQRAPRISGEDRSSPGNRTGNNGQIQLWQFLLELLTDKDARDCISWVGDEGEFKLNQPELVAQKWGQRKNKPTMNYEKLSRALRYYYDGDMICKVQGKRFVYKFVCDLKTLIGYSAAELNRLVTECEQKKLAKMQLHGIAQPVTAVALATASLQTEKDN
The gist of the method:
as §1

Experiment [4] concerns the target T4, ERG (Homo sapiens, UniProt P11308 1-479).
T4 sequence: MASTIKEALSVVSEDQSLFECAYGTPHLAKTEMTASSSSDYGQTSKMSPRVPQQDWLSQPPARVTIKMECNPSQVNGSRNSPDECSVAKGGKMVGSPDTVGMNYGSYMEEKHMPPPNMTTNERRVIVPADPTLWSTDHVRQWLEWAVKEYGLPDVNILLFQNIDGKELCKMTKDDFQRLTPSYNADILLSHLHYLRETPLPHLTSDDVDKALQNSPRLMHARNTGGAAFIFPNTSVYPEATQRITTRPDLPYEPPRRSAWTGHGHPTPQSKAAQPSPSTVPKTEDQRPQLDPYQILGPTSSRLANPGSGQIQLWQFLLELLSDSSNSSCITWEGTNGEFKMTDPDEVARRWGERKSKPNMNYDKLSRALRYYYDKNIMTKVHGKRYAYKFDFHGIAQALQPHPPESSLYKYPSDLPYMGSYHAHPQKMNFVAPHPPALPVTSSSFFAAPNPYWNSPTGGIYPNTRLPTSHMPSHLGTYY
In outline:
as §1

In experiment [5] the target is ELF1 (Homo sapiens, UniProt P32519 1-619). The gist of the method:
as §1

Experiment [6] deals with T5, EHF (Homo sapiens, UniProt Q9NZC4 1-300).
T5 sequence: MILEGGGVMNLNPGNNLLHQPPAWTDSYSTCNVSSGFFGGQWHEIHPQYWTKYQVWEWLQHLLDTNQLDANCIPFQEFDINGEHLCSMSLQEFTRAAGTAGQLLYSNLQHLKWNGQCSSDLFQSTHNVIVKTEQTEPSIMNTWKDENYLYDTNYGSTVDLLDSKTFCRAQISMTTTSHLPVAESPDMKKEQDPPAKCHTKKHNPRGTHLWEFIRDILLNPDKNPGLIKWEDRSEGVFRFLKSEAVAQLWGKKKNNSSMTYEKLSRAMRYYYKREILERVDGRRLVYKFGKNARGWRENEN
In outline: as §1

Experiment [7] has as its target SPI1 (Homo sapiens, UniProt P17947 1-270). The gist of the method:
as §1

Experiment [8] addresses SPIB (Homo sapiens, UniProt Q01892 1-262). The gist of the method: as §1
In experiment [9] the target is T6, ELK3 (Homo sapiens, UniProt P41970 1-407).
T6 sequence: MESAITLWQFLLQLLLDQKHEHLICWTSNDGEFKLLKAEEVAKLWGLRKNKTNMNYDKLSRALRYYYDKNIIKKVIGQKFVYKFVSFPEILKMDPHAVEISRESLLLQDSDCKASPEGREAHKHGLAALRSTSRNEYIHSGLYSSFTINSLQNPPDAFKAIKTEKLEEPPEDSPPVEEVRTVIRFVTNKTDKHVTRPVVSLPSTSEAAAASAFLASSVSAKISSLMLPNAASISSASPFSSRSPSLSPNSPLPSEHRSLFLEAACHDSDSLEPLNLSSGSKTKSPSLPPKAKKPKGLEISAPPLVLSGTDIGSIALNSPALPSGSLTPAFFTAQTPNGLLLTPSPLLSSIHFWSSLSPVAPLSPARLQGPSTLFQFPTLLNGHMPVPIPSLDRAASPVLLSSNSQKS
In outline:
as §1

The target of experiment [10] is T7, FEV (Homo sapiens, UniProt Q99581 1-238).
T7 sequence: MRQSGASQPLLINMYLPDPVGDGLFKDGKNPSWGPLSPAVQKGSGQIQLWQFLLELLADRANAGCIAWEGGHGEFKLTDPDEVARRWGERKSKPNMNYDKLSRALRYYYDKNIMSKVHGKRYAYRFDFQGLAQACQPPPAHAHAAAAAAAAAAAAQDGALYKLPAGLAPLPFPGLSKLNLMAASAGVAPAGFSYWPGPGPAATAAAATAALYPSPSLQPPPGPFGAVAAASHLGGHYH
In outline:
as §1

Experiment [11] addresses ETV5 (Homo sapiens, UniProt P41161 1-510). The gist of the method: as §1
In experiment [12] the target is T8, SPIC (Homo sapiens, UniProt Q8N5J4 1-248).
T8 sequence: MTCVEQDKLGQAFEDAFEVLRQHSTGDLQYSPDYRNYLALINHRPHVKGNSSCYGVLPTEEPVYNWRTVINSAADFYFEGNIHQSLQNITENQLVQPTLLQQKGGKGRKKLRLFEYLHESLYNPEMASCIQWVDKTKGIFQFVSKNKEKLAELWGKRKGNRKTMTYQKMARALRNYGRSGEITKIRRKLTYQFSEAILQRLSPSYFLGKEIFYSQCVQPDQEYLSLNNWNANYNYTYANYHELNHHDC
In outline: as §1

Experiment [13] has as its target ELF4 (Homo sapiens, UniProt Q99607 1-663). In outline: as §1
For experiment [14], the target named is T9, ELK4 (Homo sapiens, UniProt P28324-2 1-405).
T9 sequence: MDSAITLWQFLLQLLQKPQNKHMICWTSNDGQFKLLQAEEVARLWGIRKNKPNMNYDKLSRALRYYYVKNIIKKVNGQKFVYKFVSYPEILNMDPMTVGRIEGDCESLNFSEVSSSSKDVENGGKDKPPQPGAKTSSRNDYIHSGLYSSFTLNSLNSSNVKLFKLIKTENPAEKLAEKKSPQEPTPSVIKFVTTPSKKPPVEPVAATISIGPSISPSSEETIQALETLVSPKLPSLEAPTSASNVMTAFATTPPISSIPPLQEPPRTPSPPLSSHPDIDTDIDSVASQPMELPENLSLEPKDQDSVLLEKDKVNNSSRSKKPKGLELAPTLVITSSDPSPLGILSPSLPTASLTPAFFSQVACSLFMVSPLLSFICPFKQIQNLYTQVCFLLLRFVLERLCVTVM
In outline: as §1

Experiment [15] has as its target T10, ETV2 (Homo sapiens, UniProt O00321 1-342).
T10 sequence: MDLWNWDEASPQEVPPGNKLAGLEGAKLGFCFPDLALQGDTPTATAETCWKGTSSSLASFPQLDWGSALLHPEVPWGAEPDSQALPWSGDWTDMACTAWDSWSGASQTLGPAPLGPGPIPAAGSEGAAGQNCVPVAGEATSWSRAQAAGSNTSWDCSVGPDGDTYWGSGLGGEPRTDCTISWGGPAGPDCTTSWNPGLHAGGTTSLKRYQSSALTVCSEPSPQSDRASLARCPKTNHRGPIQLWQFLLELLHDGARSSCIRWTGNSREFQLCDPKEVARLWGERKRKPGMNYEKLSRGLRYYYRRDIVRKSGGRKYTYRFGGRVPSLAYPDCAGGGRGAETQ
In outline:
as §1

Experiment [16] addresses T11, ELF3 (Homo sapiens, UniProt P78545 1-371).
T11 sequence: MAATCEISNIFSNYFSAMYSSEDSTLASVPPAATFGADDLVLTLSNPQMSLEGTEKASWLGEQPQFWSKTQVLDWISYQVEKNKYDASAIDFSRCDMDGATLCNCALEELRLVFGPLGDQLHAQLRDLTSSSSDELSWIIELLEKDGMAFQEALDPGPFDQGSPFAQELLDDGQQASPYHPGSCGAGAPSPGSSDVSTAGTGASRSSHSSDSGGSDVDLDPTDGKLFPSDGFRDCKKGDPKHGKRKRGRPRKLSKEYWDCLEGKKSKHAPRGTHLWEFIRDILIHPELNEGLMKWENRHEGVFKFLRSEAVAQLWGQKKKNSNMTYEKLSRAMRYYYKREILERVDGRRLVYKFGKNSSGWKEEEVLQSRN
In outline:
as §1

In experiment [17] the target is ETV1 (Homo sapiens, UniProt P50549 1-477). The gist of the method:
as §1

ELF4, sequence (Q99607 whole entry): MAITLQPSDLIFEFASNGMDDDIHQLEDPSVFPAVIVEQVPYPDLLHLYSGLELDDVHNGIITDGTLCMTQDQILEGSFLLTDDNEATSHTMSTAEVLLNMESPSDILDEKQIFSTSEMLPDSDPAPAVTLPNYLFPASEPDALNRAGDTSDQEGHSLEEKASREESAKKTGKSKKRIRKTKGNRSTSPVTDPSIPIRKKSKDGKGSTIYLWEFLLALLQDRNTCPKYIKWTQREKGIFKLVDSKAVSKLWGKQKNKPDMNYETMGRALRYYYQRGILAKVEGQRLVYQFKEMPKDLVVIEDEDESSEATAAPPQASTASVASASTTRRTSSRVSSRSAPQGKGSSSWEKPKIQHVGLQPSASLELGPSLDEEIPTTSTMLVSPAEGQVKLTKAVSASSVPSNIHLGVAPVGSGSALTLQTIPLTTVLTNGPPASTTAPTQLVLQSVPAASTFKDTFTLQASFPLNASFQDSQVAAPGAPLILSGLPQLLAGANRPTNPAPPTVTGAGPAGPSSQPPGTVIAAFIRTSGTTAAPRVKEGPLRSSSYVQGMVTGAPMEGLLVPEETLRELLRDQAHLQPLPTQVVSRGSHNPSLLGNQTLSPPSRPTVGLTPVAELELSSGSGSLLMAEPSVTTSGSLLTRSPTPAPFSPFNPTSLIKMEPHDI
ETV5, sequence (P41161 whole entry): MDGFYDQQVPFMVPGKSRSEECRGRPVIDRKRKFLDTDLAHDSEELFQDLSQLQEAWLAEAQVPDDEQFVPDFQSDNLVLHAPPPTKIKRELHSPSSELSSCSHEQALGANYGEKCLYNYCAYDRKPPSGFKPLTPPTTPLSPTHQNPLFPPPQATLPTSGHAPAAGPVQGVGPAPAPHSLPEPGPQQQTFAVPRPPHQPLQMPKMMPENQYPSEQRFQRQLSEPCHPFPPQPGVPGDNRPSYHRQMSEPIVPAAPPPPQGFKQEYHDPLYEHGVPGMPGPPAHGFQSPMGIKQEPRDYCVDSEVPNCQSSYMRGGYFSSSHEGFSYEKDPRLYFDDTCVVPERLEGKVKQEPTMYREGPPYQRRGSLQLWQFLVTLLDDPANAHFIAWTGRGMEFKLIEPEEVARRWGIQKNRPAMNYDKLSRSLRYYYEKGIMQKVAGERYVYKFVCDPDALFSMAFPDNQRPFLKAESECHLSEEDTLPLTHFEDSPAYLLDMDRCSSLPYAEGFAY
SPIB, sequence (Q01892 whole entry): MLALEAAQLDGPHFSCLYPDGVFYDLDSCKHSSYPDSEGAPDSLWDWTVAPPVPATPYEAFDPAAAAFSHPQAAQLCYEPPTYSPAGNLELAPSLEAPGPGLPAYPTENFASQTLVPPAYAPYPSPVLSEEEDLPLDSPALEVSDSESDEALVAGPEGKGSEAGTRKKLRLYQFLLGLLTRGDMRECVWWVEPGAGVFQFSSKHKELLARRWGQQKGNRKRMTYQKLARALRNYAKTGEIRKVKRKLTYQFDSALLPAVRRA
ETV1, sequence (P50549 whole entry): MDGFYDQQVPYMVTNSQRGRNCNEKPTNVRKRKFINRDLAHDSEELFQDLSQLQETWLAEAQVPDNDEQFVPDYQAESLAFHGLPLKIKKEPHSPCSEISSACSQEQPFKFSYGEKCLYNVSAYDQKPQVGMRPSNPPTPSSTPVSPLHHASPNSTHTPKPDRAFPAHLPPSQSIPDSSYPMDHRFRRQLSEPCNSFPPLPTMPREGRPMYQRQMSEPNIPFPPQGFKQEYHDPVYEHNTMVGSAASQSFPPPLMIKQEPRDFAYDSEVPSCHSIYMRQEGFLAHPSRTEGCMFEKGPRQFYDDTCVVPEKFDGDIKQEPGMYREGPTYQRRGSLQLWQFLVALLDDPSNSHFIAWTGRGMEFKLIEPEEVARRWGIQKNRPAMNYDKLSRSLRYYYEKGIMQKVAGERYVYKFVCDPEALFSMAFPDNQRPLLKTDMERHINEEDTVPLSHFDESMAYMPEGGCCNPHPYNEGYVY
ELF1, sequence (P32519 whole entry): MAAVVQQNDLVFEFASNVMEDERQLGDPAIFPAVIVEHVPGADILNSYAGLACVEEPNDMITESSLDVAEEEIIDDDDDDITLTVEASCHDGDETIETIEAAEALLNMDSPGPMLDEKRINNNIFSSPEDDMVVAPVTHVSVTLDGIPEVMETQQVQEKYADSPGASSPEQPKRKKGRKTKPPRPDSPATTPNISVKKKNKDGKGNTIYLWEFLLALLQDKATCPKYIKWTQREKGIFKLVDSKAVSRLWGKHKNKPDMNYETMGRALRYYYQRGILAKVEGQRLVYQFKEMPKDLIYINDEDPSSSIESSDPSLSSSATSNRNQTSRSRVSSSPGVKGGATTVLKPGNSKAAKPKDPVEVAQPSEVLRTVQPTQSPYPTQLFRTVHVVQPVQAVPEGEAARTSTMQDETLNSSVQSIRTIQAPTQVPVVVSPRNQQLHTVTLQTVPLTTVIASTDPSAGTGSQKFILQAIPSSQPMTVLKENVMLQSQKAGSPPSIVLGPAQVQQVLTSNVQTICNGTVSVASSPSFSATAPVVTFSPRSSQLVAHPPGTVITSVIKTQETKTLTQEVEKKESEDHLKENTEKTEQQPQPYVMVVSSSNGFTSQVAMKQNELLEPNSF

Take CACTGT: the binding signal in [1] was 1.12 fold enrichment (6-mer frequency, TF over GST control); in experiment [2], 1.09 fold enrichment (6-mer frequency, TF over GST control); in experiment [3], 1.17 fold enrichment (6-mer frequency, TF over GST control); in experiment [4] it was 1.14 fold enrichment (6-mer frequency, TF over GST control); in [5], 1.16 fold enrichment (6-mer frequency, TF over GST control); in [6], 1.19 fold enrichment (6-mer frequency, TF over GST control). Moreover, the binding signal is 1.11 fold enrichment (6-mer frequency, TF over GST control) in experiment [7]; 1.22 fold enrichment (6-mer frequency, TF over GST control) in [8]; 1.03 fold enrichment (6-mer frequency, TF over GST control) in experiment [9]; 1.09 fold enrichment (6-mer frequency, TF over GST control) in experiment [10]; 1.1 fold enrichment (6-mer frequency, TF over GST control) in experiment [11]; 1.19 fold enrichment (6-mer frequency, TF over GST control) in [12]. Besides, the binding signal is 1.15 fold enrichment (6-mer frequency, TF over GST control) in experiment [13]; 1.17 fold enrichment (6-mer frequency, TF over GST control) in experiment [14]; 1.25 fold enrichment (6-mer frequency, TF over GST control) in experiment [15]; 1.04 fold enrichment (6-mer frequency, TF over GST control) in [16]; 1.11 fold enrichment (6-mer frequency, TF over GST control) in [17].

Source of the values: paper PMC7862700, “An all-to-all approach to the identification of sequence-specific readers for epigenetic DNA modifications on cytosine”.
